hcDAF12 agonist – activators of H. contortus DAF-12 nuclear receptor; hit rate 1.4% among 370,000; HEK293 hcDAF-12 lit1-tk-luc reporter, luminescence; 0% DMSO, 100% Δ7-dafachronic acid; AID 652067; activation, % at 6.8 µM;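 active means activation above the mean of all tested compounds plus 3 SD, cut at about 5.5% in these data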
AHR activator – activates the human aryl hydrocarbon receptor. AHR-responsive luciferase reporter cells, luminescence. activation, % at 5 µM. hit rate 2.5% among 320,000. P35869; in the data active means activation above about 47%
Target sequence (P35869 whole entry, looked up): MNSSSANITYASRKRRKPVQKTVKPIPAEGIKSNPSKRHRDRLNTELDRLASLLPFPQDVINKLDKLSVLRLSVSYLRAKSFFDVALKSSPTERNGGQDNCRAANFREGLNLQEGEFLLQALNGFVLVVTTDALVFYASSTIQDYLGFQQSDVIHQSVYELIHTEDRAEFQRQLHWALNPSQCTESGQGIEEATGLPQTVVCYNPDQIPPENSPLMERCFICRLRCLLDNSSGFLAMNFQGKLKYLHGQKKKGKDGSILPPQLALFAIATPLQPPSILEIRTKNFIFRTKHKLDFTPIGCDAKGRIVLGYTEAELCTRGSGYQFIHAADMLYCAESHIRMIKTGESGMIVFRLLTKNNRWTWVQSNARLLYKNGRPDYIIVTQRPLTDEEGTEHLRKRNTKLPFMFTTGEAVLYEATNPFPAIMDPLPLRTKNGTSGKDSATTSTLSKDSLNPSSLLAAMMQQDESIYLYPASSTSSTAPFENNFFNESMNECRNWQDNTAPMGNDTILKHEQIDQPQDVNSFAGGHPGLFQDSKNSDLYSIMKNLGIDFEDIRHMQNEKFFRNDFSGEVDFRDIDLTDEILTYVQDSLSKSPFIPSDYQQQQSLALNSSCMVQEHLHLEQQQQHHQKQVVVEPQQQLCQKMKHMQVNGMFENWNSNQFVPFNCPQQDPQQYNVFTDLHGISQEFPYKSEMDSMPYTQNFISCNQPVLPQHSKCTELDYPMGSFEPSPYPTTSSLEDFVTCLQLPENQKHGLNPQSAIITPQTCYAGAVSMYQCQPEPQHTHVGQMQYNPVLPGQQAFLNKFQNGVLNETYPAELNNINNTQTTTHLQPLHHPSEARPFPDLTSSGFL
DAX1 inh-1 – inhibitors of human orphan nuclear receptor DAX1 (NR0B1); P51843; AID 504766; inhibition, % at 6.75 µM; HEK293 Gal4-DAX1 luciferase reporter, luminescence; hit rate 0.99% among 340,000;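 active means inhibition above the mean over all tested compounds plus 3 SD, cut at about 4.2% in these data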;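 further: inhibition shows as a rise in luminescence from relieved DAX1 repression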
hgDAF-12 ag – agonists of H. glycines DAF-12 nuclear receptor; HEK293 GAL4-hgDAF12 UAS-luciferase reporter, agonist luminescence; normalized to butyrate control; activation, % at 6.8 µM; hit rate 1.8% among 370,000; AID 687014;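 active means activation above a cutoff set at the mean of all screened compounds plus 3 SD, cut at about 10% in these data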
DAX1 inh-2 – DAX1 (NR0B1) inhibition, primary screen; HEK293T StAR-luciferase reporter, SF-1/DAX-1 repression relief; inhibition, % at 6.8 µM; hit rate 1.1% among 370,000; AID 652010;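 active means inhibition above the mean over all tested compounds plus 3 SD, cut at about 3.6% in these data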;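 further: higher inhibition means more luminescence from relief of DAX-1 repression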
ssDAF12 agonist – activates DAF-12 receptor from parasite S. stercoralis; activation, % at 6.8 µM; hit rate 1% among 370,000; HEK293 ssDAF-12/GRIP1 lit1-tk-luc reporter, luminescence; % of 3 µM dafachronic acid response;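 active means activation above the mean over all tested compounds plus 3 SD, cut at about 0.9% in these data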
Of the large screens only hits and unclear results are named; the others gave an inactive call. Only some compounds are listed: those with a hit (about 5.7% of all), similar ones and a draw of the others.

Cc1n[nH]c(C)c1S(=O)(=O)N1CCN(S(=O)(=O)c2ccccc2C#N)CC1	none
O=C(c1cc2ccccc2o1)N1CCN(Cc2nc3ccccc3s2)CC1	hcDAF12 agonist 6.2 (no result: AHR activator)
Cc1nc(NC(=O)c2ccccc2)sc1-c1csc(Nc2ccc(F)cc2)n1	none (no result: hcDAF12 agonist, DAX1 inh-1, hgDAF-12 ag, DAX1 inh-2, ssDAF12 agonist)
CC(=O)Nc1ccc(NC(=O)CSc2nc3c([nH]c4ccccc43)c(=O)n2-c2ccccc2F)cc1	AHR activator 57.9
COC(=O)Cc1nnc(Nc2cccc(C)c2)c2ccccc12	AHR activator 61
O=C(CN(C(=O)c1csnn1)c1ccccc1F)NCc1ccccc1	none
C[C@@H]1CN([C@H](C)CO)C(=O)c2c(c3ccccc3n2C)-c2ccccc2CO[C@H]1CN(C)C(=O)c1cc(Cl)cc(Cl)c1	DAX1 inh-1 4.3 (no result: AHR activator)
CC1=NN(C(N)=S)C(=O)C1N=Nc1ccccc1O (configuration not stated)	AHR activator 47
CSc1ccccc1C(=O)N1CCc2ccc(NC(=O)c3ccccn3)cc2C1	hgDAF-12 ag 10.7 (no result: AHR activator)
Cc1ccc(C(=O)Nc2cccnc2)cc1S(=O)(=O)N1CCCC1	AHR activator 54
O=[N+]([O-])c1cc(-c2cnc3ccccc3n2)ccc1Oc1ccc(Cl)cc1	AHR activator 50, ssDAF12 agonist 1.1
CC(=O)Nc1ccc(N2N=C(C)C(N=Nc3ccccc3)C2=O)cc1 (configuration not stated)	AHR activator 50
OC1(Cc2cc(-c3ccccc3)no2)CCN(CCCc2ccccc2)CC1	none
Cc1nc2nc(-c3cccs3)cn2nc1C	none
CCOC(=O)C1CCN(C(=O)c2cc(S(=O)(=O)N3CCOCC3)ccc2C)CC1	none
Cc1cccc(NC(=O)C2CCCN(C(=O)Nc3ccc(F)cc3)C2)c1 (configuration not stated)	none
COc1ccc(CSc2nnc(C)s2)cc1F	hgDAF-12 ag 10.8
Nc1ccc(C(=O)c2cccs2)cn1	hcDAF12 agonist 5.8
COC(=O)C(Cc1ccccc1)NC(=O)CCNC(=O)c1ccco1 (configuration not stated)	none
Cc1cccc(C)c1NC(=O)COC(=O)C1C2CC3OC(=O)C1C3C2 (configuration not stated)	DAX1 inh-1 5.2
Cc1nc2ccc(S(=O)(=O)NCC(=O)Nc3ccc(F)cc3)cc2s1	none
CCCCCCNc1nc(Cl)nc(NC(C)(C)CO)n1	DAX1 inh-1 5.3
Oc1cccc(NC(=S)N=Nc2c(O)[nH]c3ccc(Br)cc23)c1	none
CNS(=O)(=O)c1cc(NC(=O)c2cncn2-c2ccccc2)ccc1C	none
Cc1ccc(NC(=O)c2cc([N+](=O)[O-])ccc2NCc2cccnc2)cc1	AHR activator 75
CCNc1nc(NCC)n2c(SCC(=O)Nc3ccc(C)c(C)c3)nnc2n1	none
O=C1C=C(c2ccccc2)CC(/C=C/c2ccccc2)C1 (configuration not stated)	AHR activator 75.2
CSc1nnc(CCNC(=O)OC(C)(C)C)o1	DAX1 inh-1 4.5
Cc1cc(C(=O)N/N=C/c2ccc([N+](=O)[O-])s2)n[nH]1	none
CCN(CC)c1ccc(Nc2nc(-c3cccnc3)cs2)cc1	none
NC(=O)c1ccc(N=C2C(=O)Nc3ccc([N+](=O)[O-])cc32)cc1	DAX1 inh-1 5.3
COc1cccc(-n2c(CCn3nc(C)c([N+](=O)[O-])c3C)n[nH]c2=S)c1	none
Clc1ccc(Cn2cc(/C=N/n3cnnc3)c3ccccc32)c(Cl)c1	none
Cn1nc(-c2ccc(Cl)cc2)c2cc(C(=O)N3CCN(C(=O)c4ccco4)CC3)sc21	none
COC(=O)c1scc(C)c1N/N=C(\C)c1ccc(F)cc1F	hcDAF12 agonist 5.8
COc1ccc(Cl)cc1Nc1nc(C)cc(C)c1C(N)=O	AHR activator 59
Cc1c(/C=N/NC(=O)c2ccc3c(c2)OCO3)cnn1C	none
CCOc1ncccc1C(=O)Nc1ccc(OC)c(S(=O)(=O)N2CCOCC2)c1	none (no result: AHR activator)
Cn1c(=O)cc(SCC(=O)Nc2ccccn2)c2ccccc21	AHR activator 62 (no result: DAX1 inh-1)
CCc1ccc(O)c(-c2cc(C(=O)Nc3cccnc3)[nH]n2)c1	hgDAF-12 ag 12, DAX1 inh-2 3.8

Screening data (PubChem BioAssay)
